Records with an inconclusive call do not appear. Entries that show only a call come without a potency. The source made the active and inactive calls. Calls come from the whole dose curve.
Target: Beta-2 adrenergic receptor (Homo sapiens) (UniProt P07550)
Assay: Adrenergic beta2 receptor (ADRB2) small molecule agonists, cell-based qHTS assay (AID 1963593);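 note: CHO cells stably overexpressing human ADRB2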
Outline: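 CHO cells stably over-expressing ADRB2 were plated overnight at 37C, then dosed with compounds plus a stimulation mix containing 100uM IBMX and 25uM Ro-20-1724 for 0.5hr at room temperature. cAMP was measured by HTRF competition, 1hr.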

Sequence of Beta-2 adrenergic receptor (Homo sapiens) (P07550 whole entry, looked up): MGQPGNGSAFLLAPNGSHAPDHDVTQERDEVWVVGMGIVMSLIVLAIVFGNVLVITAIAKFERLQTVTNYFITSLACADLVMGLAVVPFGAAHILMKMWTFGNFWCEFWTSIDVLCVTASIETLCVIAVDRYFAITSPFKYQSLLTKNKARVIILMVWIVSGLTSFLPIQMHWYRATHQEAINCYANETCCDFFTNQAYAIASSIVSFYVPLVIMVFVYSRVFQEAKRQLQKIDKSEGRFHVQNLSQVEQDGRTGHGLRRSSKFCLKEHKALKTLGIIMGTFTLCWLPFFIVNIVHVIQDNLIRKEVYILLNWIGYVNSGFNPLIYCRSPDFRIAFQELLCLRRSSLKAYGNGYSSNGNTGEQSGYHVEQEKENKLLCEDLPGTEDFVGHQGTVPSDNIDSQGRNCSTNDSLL

Row | SMILES | Potency
1 | NC(=O)c1cc([N+](=O)[O-])cc([N+](=O)[O-])c1 | inactive
2 | CC(C)(OOC(C)(C)c1ccccc1)c1ccccc1 | inactive
3 | CC(Br)C(=O)O (configuration not stated) | inactive
4 | CC(C)NC(=O)N1CC(=O)N(c2cc(Cl)cc(Cl)c2)C1=O | inactive
5 | C(=NC1CCCCC1)=NC1CCCCC1 | inactive
6 | CCCCCCCCCBr | inactive
7 | CC(O)CCO (configuration not stated) | inactive
8 | Cc1ccc(C(=O)Cl)cc1 | inactive
9 | C=CC1(C)OC(=O)N(c2cc(Cl)cc(Cl)c2)C1=O (configuration not stated) | inactive
10 | C[N+]1(C)CCCCC1 | inactive
11 | O=C(Cl)OCCOCCOC(=O)Cl | inactive
12 | Cc1cnc[nH]1 | inactive
13 | OC(O)C(Cl)(Cl)Cl | inactive
14 | Clc1cccc(C(Cl)(Cl)Cl)n1 | inactive
15 | CC(C)NC(C)C | inactive
16 | COC(=O)Cc1ccccc1 | inactive
17 | Nc1ccc(Cl)c(Cl)c1 | inactive
18 | CCC(=O)c1ccccc1 | inactive
19 | CNC(=S)S | inactive
20 | O=C(NCO)NCO | inactive
21 | ClCC1CO1 (configuration not stated) | inactive
22 | C=C(C)C(=O)OCC1CO1 (configuration not stated) | inactive
23 | CC(Oc1ccc(Cl)cc1Cl)C(=O)O (configuration not stated) | inactive

Row | SMILES | Potency
24 | CC[N+](=O)[O-] | inactive
25 | CN(C)CCO | inactive
26 | c1ccc(NNc2ccccc2)cc1 | inactive
27 | O=P(Cl)(Cl)Cl | inactive
28 | Clc1ccc(Cl)cc1 | inactive
29 | BrCCc1ccccc1 | inactive
30 | CCNc1nc(NC(C)C)nc(OC)n1 | inactive
31 | Cc1cc(Cl)ccc1OCC(=O)O | inactive
32 | Oc1cc(Cl)ccc1Cl | inactive
33 | CC1(C)C(=O)NC(=O)NC1=O | inactive
34 | CCOP(=O)(OCC)OCC | inactive
35 | COc1ccc(O)c(C(C)(C)C)c1 | inactive
36 | C=CCOC(Cn1ccnc1)c1ccc(Cl)cc1Cl (configuration not stated) | inactive
37 | CCN(N=O)C(N)=O | inactive
38 | O=P1(N(CCCl)CCCl)NCCCO1 (configuration not stated) | inactive
39 | CCc1cccc(C)c1N(C(=O)CCl)C(C)COC (configuration not stated) | inactive
40 | CC(C)c1ccc(O)cc1 | inactive
41 | C1CN2CCC1CC2 | inactive
42 | C[C@]12CCC(=O)C=C1CC[C@@H]1[C@@H]2CC[C@@]2(C)[C@H]1CC[C@]2(C)O | inactive
43 | [N-]=[N+]=CC(=O)OC[C@H](N)C(=O)O | inactive
44 | CC(C)Oc1cc(-n2nc(C(C)(C)C)oc2=O)c(Cl)cc1Cl | inactive
45 | [N-]=[N+]=[N-] | inactive
46 | O=S(=O)(c1ccc(O)cc1)c1ccc(O)cc1 | inactive

Row | SMILES | Potency
47 | C=CC(=O)OCCCCCC(C)C | inactive
48 | C[C@]12CCC(=O)C(O)=C1CC[C@@H]1[C@@H]2CC[C@]2(C)C(=O)CC[C@@H]12 | inactive
49 | O=[N+]([O-])c1ccc(Cl)cc1 | inactive
50 | C[C@]12CCC(=O)C=C1CC[C@@H]1[C@@H]2CC[C@]2(C)C(=O)CC[C@@H]12 | inactive
51 | CCC/C=N/O | inactive
52 | O=C(O)C(Cl)(Cl)Cl | inactive
53 | O=C(NC(=O)c1c(F)cccc1F)Nc1cc(Cl)c(OC(F)(F)C(F)C(F)(F)F)cc1Cl (configuration not stated) | inactive
54 | CCCCC(CC)C(=O)Cl (configuration not stated) | inactive
55 | NCCc1ccc(O)cc1 | inactive
56 | CNC(=O)Oc1ccccc1C1OCCO1 | inactive
57 | CC(C)c1cccc(C(C)C)c1O | inactive
58 | CC(C)=CC1C(C(=O)OCc2cccc(Oc3ccccc3)c2)C1(C)C (configuration not stated) | inactive
59 | CCCCCON=O | inactive
60 | C#C[C@]1(O)CC[C@H]2[C@@H]3CCC4=CC(=O)CC[C@]4(C)[C@H]3CC[C@@]21C | inactive
61 | CCC(=O)O[C@@H]1C=C2CCC3C(CCC4(C)C3CC[C@@H]4OC(=O)CC)C2CC1 (some centres not stated) | inactive
62 | CC(C)(C)OOC(C)(C)C | inactive
63 | Cc1cccc(N)c1C | inactive
64 | O=[N+]([O-])c1ccc(Oc2ccc(Cl)cc2Cl)cc1 | inactive
65 | N#Cc1cc(Br)c(O)c(Br)c1 | inactive
66 | COC(=O)c1c(C(F)F)nc(C(F)(F)F)c(C2=NCCS2)c1CC(C)C | inactive
67 | C=C1CC[C@@]2(O)[C@H]3Cc4ccc(O)c5c4[C@@]2(CCN3CC2CC2)[C@H]1O5 | inactive

Source: PubChem BioAssay (Tox21)
